From PubChem BioAssay AID777 (Sanford-Burnham Center for Chemical Genomics, 2007)
Screen size: about 96,000 compounds; about 19,000 (20%) were called active.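 Rule for the calls: active = blocking of liver enzyme CYP2C9 beyond about 50% at 5 µM (limit read from the data); inactive = the rest.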 A selection follows.

These compounds were tested against Cytochrome P450 2C9 (Homo sapiens) (UniProt P11712) (assay: blockers of cytochrome P450 2C9 activity – biochemical, luminescence, ADME assay, primary screen (AID 777)). Conditions: CYP2C9 Supersomes, luciferin-H conversion, at 5 µM, active compounds read high.
Chain of Cytochrome P450 2C9 (Homo sapiens) (P11712 whole entry, looked up): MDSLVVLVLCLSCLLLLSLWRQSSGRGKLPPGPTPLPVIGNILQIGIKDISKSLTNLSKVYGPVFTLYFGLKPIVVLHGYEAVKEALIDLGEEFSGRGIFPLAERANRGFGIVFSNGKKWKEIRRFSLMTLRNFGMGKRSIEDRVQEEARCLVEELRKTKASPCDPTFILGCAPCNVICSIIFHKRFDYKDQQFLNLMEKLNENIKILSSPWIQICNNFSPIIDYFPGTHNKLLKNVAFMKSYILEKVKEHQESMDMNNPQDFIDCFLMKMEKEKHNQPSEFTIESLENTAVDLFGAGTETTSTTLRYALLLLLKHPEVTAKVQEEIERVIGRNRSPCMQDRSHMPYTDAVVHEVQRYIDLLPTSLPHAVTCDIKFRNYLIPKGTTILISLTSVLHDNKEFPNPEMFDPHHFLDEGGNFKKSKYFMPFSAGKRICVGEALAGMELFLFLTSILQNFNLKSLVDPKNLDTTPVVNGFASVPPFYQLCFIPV

inhibition, active:
Cc1ccccc1CSCC(=O)NC(=O)NC(C)(C)C 62.3%, CCn1nc(C(=O)OCC(=O)N2c3ccccc3CC2C)c2ccccc2c1=O (stereo unspecified) 80.7%, CCCCCCNC(=O)CSc1nccn1Cc1ccccc1 77.3%, Cc1noc(C)c1S(=O)(=O)N1CCCC(C(=O)Nc2nccs2)C1 (stereo unspecified) 56.5%, O=C(Cc1ccc(-n2c(=O)c3sccc3n(Cc3ccc(F)cc3)c2=O)cc1)NCc1ccco1 69.5%, CCOC(=O)C1=C(C)NC(C)=C(C(=O)OCC)C1C1=COCCO1 77.4%, Cc1ccc(-c2nc(CS(=O)CC(=O)N3CCN(c4ncccn4)CC3)c(C)o2)cc1 (stereo unspecified) 79%, CC1CCc2c(sc(NC(=O)c3ccc(Cn4cc(Br)cn4)o3)c2C(N)=O)C1 (stereo unspecified) 81.5%, Cn1c(=O)c2c(nc(SCC(=O)Nc3ccccc3N3CCCCC3)n2C)n(C)c1=O 93.9%, O=C(Nc1nncs1)c1ccccc1NS(=O)(=O)c1cccs1 76.4%, CCOc1ccccc1C1CC(c2ccc(Cl)cc2)Nc2nc(N)nn21 (stereo unspecified) 51.1%, COc1ccc(-c2cc(C3CCN(c4ncccc4[N+](=O)[O-])CC3)[nH]n2)cc1 97.2%, CC(C)CCSc1ncnc2c1oc1nc3c(cc12)COC(C)(C)C3 55.7%, CCCc1nc2ccccc2c(=O)n1/N=C/c1ccc(O)c(O)c1 85.3%, CCOC(=O)c1c(C2CC2)csc1NC(=O)CSCc1c(C)noc1C 65%, O=C(CN1CCN(c2ccc(Cl)cc2)CC1)N1CCCC1 57.4%, CCOC(=O)c1cnc(SC)nc1Sc1ccc(Cl)cc1Cl 81.5%, Nc1ccc(SCCN2C(=O)c3ccccc3C2=O)cc1 71.9%, COc1ccc(-c2cn(-c3ccc(C)cc3)c(=O)n2CC(=O)Nc2ccc(OC)c(OC)c2)cc1 80.5%, O=C(Cn1c(=O)n(Cc2ccco2)c(=O)c2ccccc21)NCC1CCCO1 (stereo unspecified) 57.3%

inhibition, inactive:
COC(=O)c1ccc(Sc2ccc(F)cc2)c(N)c1 43.1%, CCOc1ccccc1NC(=O)C12CC3CC(C1)CC(c1ccc(C)cc1)(C3)C2 -16%, COc1ccc(CNc2ccc3c(c2)CCC3)cc1OC 7.2%, COc1ccc(-c2nc(CS(=O)CC(=O)NCc3cccnc3)c(C)o2)cc1OC (stereo unspecified) 47.2%, CCOc1cc(N2CCOCC2)c(OCC)cc1NC(=O)COC(=O)[C@H](Cc1c[nH]c2ccccc12)NC(C)=O 45.8%, COC(=O)C1=C(C)NC(=O)NC1/C=C/c1ccccc1 (stereo unspecified) -0.6%, Cn1cccc1Cc1nnc(SCC(=O)NCCc2ccccc2)n1-c1ccc(F)cc1 48.3%, O=C(C1CCC1)N1CCc2cc(S(=O)(=O)NCc3cccnc3)ccc21 32.9%, CCN(CC)Cc1csc2ccc(Br)cc12 -14.3%, CCCOC(=O)Cc1c(O)c2ccccc2[nH]c1=O -19.5%, Cc1ccc(S(=O)(=O)c2c(COC(=O)c3cccc(Cl)c3)c(-c3ccccc3)nn2C)cc1 49.8%, CCOC(=O)c1c(C)n(C)c2ccc(OC)c(NC(=O)CN3CCC4(CC3)OCCO4)c12 18.3%, Cc1cc(NC(=O)CN2CCC(O)(c3cccc(F)c3)CC2)no1 23.3%, Cc1c(-c2ccccc2)nc(N)c(C#N)c1-c1cccs1 29.3%, NC(=O)C1CCN(C2OC(=O)c3ccccc32)CC1 (stereo unspecified) -3.4%, N#Cc1ccc(C(c2nnnn2CCc2ccccc2)N2CCCCCC2)cc1 (stereo unspecified) 8.8%, O=C(Nc1cnccn1)c1cccnc1 -0.8%, CCN1CCN(C(=O)/C=C\C(=O)O)CC1 -4.2%, COC(=O)c1ccc(NC(=O)Nc2ccc(C)cc2)cc1 34.6%, N#CCSc1nc2ccccc2c(=O)n1-c1ccccc1 30.4%, CCc1nc2ccccc2n(CCOCCOCCn2c(=O)c(CC)nc3ccccc32)c1=O 24.5%, O=C(NCN1CCN(CCO)CC1)c1cnccn1 10.7%, COc1ccc(C(=O)OCC(=O)NCC2CCCCC2)cc1S(=O)(=O)N1CCCc2ccccc21 9.6%, Cc1nc(Cl)c2oc3ccccc3c2n1 9%, Cc1ccc(S(=O)(=O)N2CCC(C(=O)N[C@@H](C)C(=O)NCc3ccccc3)CC2)cc1 -9.2%, COC(=O)C1C(=O)CC(C)(O)C(C(=O)OC)C1c1ccc2c(c1)OCO2 (stereo unspecified) 5.1%, COc1nc(NCc2ccc(Cl)cc2)nc(OC)n1 9.7%, OCCNc1nc2ccccc2n1-c1ncnc2sc3c(c12)CCC3 16.9%, COC(=O)c1cc(OC)c(OC)cc1NC(=O)C1CCCO1 (stereo unspecified) 20.4%, CCN(CC)CC(=O)Nc1nn(-c2ccccc2)nc1C(N)=O -20.1%, CCOCCCNC(=O)C(NC(=O)CNC(=O)c1ccccc1)c1ccc(C)cc1 (stereo unspecified) -22.9%, Cc1cc(NC(=O)c2cnn3cccnc23)n(-c2ccccc2)n1 32%, CCc1ccc(N2CC(C(=O)NC3=NCCS3)CC2=O)cc1 (stereo unspecified) 27.4%, O=C(NCc1cccs1)c1ccc2c(c1)ncn2C1CCCC1 25.4%, COC(=O)C1=C(C)N=C2SC(C)C(=O)N2C1/C=C/c1ccccc1 (stereo unspecified) 48.6%, COc1ccc(S(=O)(=O)N(C)CC(=O)Nc2ccc3c(c2)OCCO3)cc1OC 27.4%, COc1ccc2c(c1OC)C(=O)c1ccccc1C2=O 21.6%, O=C(CSCc1c(F)cccc1Cl)NCC1CCCO1 (stereo unspecified) -7.5%, CC(=O)c1cccc(S(=O)(=O)N2CCC(n3nnc4cc(F)ccc43)CC2)c1 -31%, CCOc1cc(C(=S)N2CCOCC2)ccc1O -10.2%, O=C(c1ccco1)N1CCN(c2cccc(Cl)c2)CC1 17.6%, c1ccc(-c2cn3cccnc3n2)cc1 -1.3%, c1ccc(CCC2=NCCn3cccc32)cc1 4.5%, c1ccc2cc(OCCN3CCCC3)ccc2c1 2.2%, Cc1nc(C)c(-c2csc(NCCc3ccccc3)n2)s1 39%, CC1(C)CN=C(N2CCN(c3ncnc4sc5c(c34)CCCC5)CC2)S1 39.4%, CCCN(Cc1cc2cccc(C)c2[nH]c1=O)S(C)(=O)=O 36.4%, CCCc1nc2oc3c(OCC)ncnc3c2c2c1COC(C)(C)C2 -5.1%, O=[N+]([O-])c1ccccc1OCCCCN1CCCCC1 -4%, COc1ccccc1CNC(=O)C1CCN(c2nc3ccccc3o2)CC1 -3.9%, O=C(NC1CCC(O)CC1)c1ccc(S(=O)(=O)NCc2ccco2)cc1 (stereo unspecified) 5%, CC(C)CC(=O)N=C1SC2CS(=O)(=O)CC2N1CCc1ccccc1 (stereo unspecified) 7.8%, COc1cccc(NC(=O)c2ccccc2SC)c1 -4.1%, CC1CCCCC1NC(=O)CSc1nnc(N)s1 (stereo unspecified) -16.3%, O=C(Cc1ccc(F)cc1)NC1CCCC1 -37.8%, CCCCOc1ccc(C(C)(O)CCN2CCOCC2)cc1 (stereo unspecified) -4.9%, CCOc1ccc(-c2nnn(CC(=O)N3CCN(c4ccc(OC)cc4)CC3)n2)cc1OCC 1.7%, CCN(CC)P(=O)(/C(Cl)=C\Nc1c(C)n(C)n(-c2ccccc2)c1=O)N(CC)CC -8.4%, CCN(CC)S(=O)(=O)c1cc([N+](=O)[O-])ccc1NNC(=O)Nc1ccccc1 25.7%, C#CCNc1nc(C(C)C)nc2c1nnn2Cc1ccccc1F 40.2%, CCOC(=O)c1nnn(-c2nc(OC)nc(N(C)C)n2)c1-c1ccccc1 6.1%, Cc1ccnc(-n2sc3ccccc3c2=O)n1 30.1%, CCn1cc(C(=O)NCc2ccc3c(c2)OCO3)c2cc(OC)c(OC)cc2c1=O 31.5%, O=c1oc2cc(O)ccc2cc1-c1ccc(F)cc1 27.8%, O=C(CSc1nnc(-c2ccccc2)o1)N1CCOCC1 -9.8%, CC(C)NC(=O)CCCn1c(=S)[nH]c2cc3c(cc2c1=O)OCO3 12.3%, CSc1sc(C)cc1C1C(C#N)=C(N)N(c2cccnc2)C2=C1C(=O)CCC2 (stereo unspecified) 23%, COc1cc(OC)c(C(=O)Nc2ccc(N(C)C)cc2)cc1OC 33.3%, COc1ccc(C2SCCN2S(=O)(=O)c2ccccc2)cc1OC (stereo unspecified) -107%, COc1ccc(-c2cc(C(F)(F)F)n3nc(C(=O)N4CCOCC4)c(Cl)c3n2)cc1 0.7%, CCCOc1ccc(NC(=O)C2CCCNC2=O)cc1 (stereo unspecified) 1.9%, Cc1ccc(-n2ncc3c(N4CCN(c5ccc(F)cc5)CC4)ncnc32)c(C)c1 -9.7%, NC(=O)c1ccccc1NC(=O)c1ccccc1F -7.7%, O/N=C1\CC2(Cc3nonc31)OCCO2 4%, CCCCC(CC)C(=O)Nc1ccc(Cl)cn1 (stereo unspecified) 7.6%, O=C(CN1CCN(CC(=O)Nc2ccc3c(c2)OCO3)CC1)Nc1ccc(F)cc1 33.1%, COc1ccc(S(=O)(=O)N2CCCC(C(=O)Nc3ccc(NC(=O)c4ccccn4)cc3)C2)cc1 (stereo unspecified) -18.5%, Cc1cc(C)nc(N2CCN(c3ncnc4c3oc3ccccc34)CC2)n1 -20.3%, CCN(CC)S(=O)(=O)c1ccc(N2CCOCC2)c(C(=O)O)c1 19.3%, O=C(CCCn1c(=O)oc2ccccc21)Nc1cccnc1 -30.9%, Cc1nc2ccc(C(=O)O)cc2[nH]1 14.9%
